Measurements as given in PubChem BioAssay AID1851 (National Center for Advancing Translational Sciences (NCATS), 2009).
The whole screen tested about 16,000 compounds, of which about 5,100 (32%) were called active. Inconclusive results (about 25%) are left out. The call rests on the fitted dose curve; in most records, active means well fitted curve in the direction sought with a large enough effect; inconclusive means small, poorly fitted or top-dose-only effect, or effect the other way; inactive means no such curve, though single readings can be large or run the other way. Some of the results follow.

Molecular target: Cytochrome P450 3A4 (Homo sapiens) (UniProt P08684)
Sequence (P08684 whole entry, looked up): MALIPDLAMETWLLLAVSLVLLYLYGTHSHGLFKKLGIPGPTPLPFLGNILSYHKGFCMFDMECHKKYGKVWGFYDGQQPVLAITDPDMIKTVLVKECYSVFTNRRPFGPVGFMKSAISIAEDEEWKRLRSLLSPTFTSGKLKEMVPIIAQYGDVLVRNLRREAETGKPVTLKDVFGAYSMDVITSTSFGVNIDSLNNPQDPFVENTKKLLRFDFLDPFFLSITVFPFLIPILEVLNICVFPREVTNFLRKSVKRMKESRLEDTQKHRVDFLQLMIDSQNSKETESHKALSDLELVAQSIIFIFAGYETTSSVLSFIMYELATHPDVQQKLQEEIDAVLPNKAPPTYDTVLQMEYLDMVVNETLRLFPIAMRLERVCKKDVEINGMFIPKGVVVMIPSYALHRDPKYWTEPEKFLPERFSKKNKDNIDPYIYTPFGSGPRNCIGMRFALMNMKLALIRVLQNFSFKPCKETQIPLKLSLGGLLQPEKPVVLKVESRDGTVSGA
Assay: Cytochrome panel assay with activity outcomes
Conditions: recombinant CYP, pro-luciferin dealkylation, luminescence, p450-cyp3a4; series mostly up to 57.1 µM; activity, negative = inhibition: at the top concentration
On the % scale 0 is the no-effect control and ±100 the full control effect.

activity, negative = inhibition, inactive:
CN1CCCCC1=NCCCn1cnc2c1c(=O)n(C)c(=O)n2C -4.8%
CN(C)c1cc[n+](CC(=O)Nc2cc(C(F)(F)F)ccc2Cl)cc1 -17.4%
CN(C)CCNC(=O)C(C(=O)c1ccc(F)cc1)n1ccccc1=O (configuration not stated) 3.86%
CCc1cc2c(nc1CC)CCN(CC/C(C)=N/O[C@@H]1O[C@H](COC(C)=O)[C@H](OC(C)=O)[C@H](OC(C)=O)[C@H]1OC(C)=O)C2 -28.1% [at 11.4 µM]
Cc1ccc(-c2nc3ccccc3o2)cc1NC(=O)Cc1cccs1 28.9%
O=C(O)[C@@H]1[C@@H]2C[C@@H]3[C@@H](OC(=O)[C@@H]31)[C@H]2Br -5.69% [at 11.4 µM]
N=C(N)c1ccccc1 3.54%
CCn1c2ccccc2c2nnc(NCCCO)nc21 -11.6% [at 11.4 µM]
COc1ccc2cc(C(=O)Nc3ccc(F)cc3)sc(=O)c2c1OC -4.97% [at 2.29 µM]
C=CCn1c(=O)c(C(=O)NCCN(CC)CC)c(O)c2ccccc21 -20.6%
CCOC(=O)N1CCN(C(=O)c2ccc(OC)c(OC)c2)CC1 14%
O=c1[nH]c2[nH]c(=S)[nH]c(=S)c2[nH]1 -17.9% [at 11.4 µM]
COc1ccc(C(=O)[C@H](Br)[C@H](Br)C(=O)O)cc1 3.56% [at 11.4 µM]
c1ccc(Cn2c(CN3CCCC3)nc3ccccc32)cc1 -12.3% [at 2.29 µM]
CCOC(=O)Nc1ccc(C(=O)Oc2ccccc2)c(O)c1 -6.59%
Brc1ccc(-c2nnc(-c3ccccc3)c(N3CCSCC3)n2)cc1 -22.4%
CCOC(=O)N/N=C1/C[C@@H](O)[C@@H](O)[C@@H]2[C@@H]3C(=O)N([C@@H](C)c4ccccc4)C(=O)[C@H]3CC[C@@H]12 -20.9% [at 11.4 µM]
CCOC(=O)C1=C(C)C(c2ccccc2OC)NC(=S)N1 (configuration not stated) -19.1% [at 2.29 µM]
COc1ccccc1NC(=O)c1nc[nH]c1C(=O)Nc1ccccc1OC 16.7%
Clc1ccc(-c2cc3ccccc3[nH]2)cc1 -20.2%
CC(=NCC(=O)O)c1ccccc1 -4.83% [at 11.4 µM]
Cn1c(=O)c2cc(S(=O)(=O)NCCC(=O)Nc3ccc(Cl)cc3)ccc2n(C)c1=O -20.7%
C[N+](C)(C)CCCCCNCC12CC3CC(CC(C3)C1)C2 -10.3%
O=C1C[C@@H](O)[C@@H](O)[C@@H]2[C@H]3C(=O)N(c4ccc(F)cc4F)C(=O)[C@@H]3CC[C@H]12 -11% [at 11.4 µM]
CCNc1ncc2nc(-c3cc(F)cc(F)c3)c(=O)n(CCC#N)c2n1 -5.56%
CCC(=O)NC(NC(=O)CC)C(Cl)Cl -2.18%
O=C(N[C@@H](c1ccccc1)[C@@H]1C[C@H]1C(=O)O)OCc1ccccc1 -15.8%
Cc1c(C)c2c(C)[nH]nc2oc1=O 4.7% [at 11.4 µM]
Cc1cc(N2C(=O)C(O)=C(C(=O)c3cccs3)C2c2cccc(O)c2)no1 (configuration not stated) -13.2%
CCOc1ccccc1Oc1coc2cc(OC)ccc2c1=O 20.6%
C/C(=N\NC(=O)c1cccc(F)c1)c1ccc(Br)s1 -16.5%
Clc1ccc(/C=N/c2c(-c3ccc(Cl)cc3)nc3n2CCS3)cc1 -12.1% [at 2.29 µM]
Cc1nn(-c2ccccc2)c(Cl)c1/C=N/NC(=O)c1ccco1 6.52%
Cc1ccccc1/C=N\NC(=O)c1csnn1 -24.9%
CCOC(=O)N/N=C1/C[C@@H](O)[C@@H](O)[C@@H]2[C@@H]3C(=O)N(c4cccc(Oc5ccccc5)c4)C(=O)[C@H]3CC[C@@H]12 -28.7% [at 11.4 µM]
Cc1cc(NC(=O)COc2ccc(Cl)cc2Cl)n(-c2ccccc2)n1 -28.2% [at 11.4 µM]
COc1ccc(/C(O)=C2/C(=O)C(=O)N(CCCC(=O)O)C2c2ccc(OC)cc2)cc1 (configuration not stated) 3%
CC(C)Cn1cnc2c(SCc3ccccn3)nc(N)nc21 -22.1% [at 11.4 µM]
C/C(=N\OC(=O)c1ccc(F)cc1)c1nccs1 4.23%
COCC(=O)N1CCC2(CC1)CN(Cc1ccc(C#N)cc1)C2 7.5%
CN(C)Cc1ccccc1-c1nc(N(C)C)c2ccccc2n1 -28%
CSc1nc(N)c2ncn([C@H]3O[C@H](COP(=O)(O)OP(=O)(O)O)[C@@H](O)[C@@H]3O)c2n1 -11.3%
Cc1ccc(-n2cc(C(=O)c3ccc4ccccc4c3O)cn2)cc1 -15.6%
Cc1nc(SCC(=O)Nc2c(C)nn(C)c2C)c2cnn(-c3ccccc3)c2n1 -11.2% [at 2.29 µM]
CN(C)CCn1c(C(=O)O)cc2ccccc21 6.42%
CC1CCN(CCOc2cc(Cl)ccc2Cl)CC1 2.39%
CCC(C)NC(=O)NC(=O)N(C1CCCCC1)S(C)(=O)=O (configuration not stated) 4.9%
Cc1ccc(/C=C/C(=O)N2CC(C)CC(C)C2)o1 (configuration not stated) 9.56%
OC[C@H]1O[C@H](n2cnc3c(NC4CCCC4)nc(Cl)nc32)[C@@H](O)[C@@H]1O 1.81%
Cc1ccccc1NC(=O)c1cnc(Nc2nc3ccccc3s2)nc1C -7.53%
CCCCN1C(=O)NC(NC(=O)c2ccco2)(C(F)(F)F)C1=O (configuration not stated) 2.31% [at 2.29 µM]
CCN(/C=N/c1sc2c(c1C#N)CCCCC2)CC -17.6% [at 2.29 µM]
CN(C)c1ncc2nc(-c3cc(F)cc(F)c3)c(=O)n(C[C@H]3CCCO3)c2n1 -8.08%

AC50, active:
CCCC[C@H]1C[C@@H]1[C@@H]1N(P(=O)(c2ccccc2)c2ccccc2)C[C@@](O)(c2ccccc2)CC12CC2 2 µM
Cc1ccc(C)c(S(=O)(=O)N2CCC(c3nc4c(nnn4Cc4ccc(F)cc4)c(=O)[nH]3)CC2)c1 6.31 µM
CCC(=O)Nc1ccc(C(=O)CSc2nnc(-c3ccc(O)cc3)n2CC2CCCO2)cc1OC (configuration not stated) 14.1 µM
Cc1oc(-c2ccccc2F)nc1CSCC(=O)NCc1ccc2c(c1)OCO2 1 µM
CC(=O)NCCNc1ncncc1-c1ccc(N(C)C)cc1 2 µM
CC12c3ccccc3C(c3ccccc31)C1C(=O)N(Cc3cccnc3)C(=O)C12 (configuration not stated) 1.58 µM
CCOC(=O)C1(S(=O)(=O)c2ccccc2)CCN(Cc2ccccc2)CC1 5.01 µM
CN(C)c1ccc(-c2nc(NCc3cccnc3)c3ccccc3n2)cc1 2 µM
CCCCC1(C)NC(=O)c2c(C)sc(C(=O)OCC)c2N1 (configuration not stated) 17.8 µM
COc1ccc(NC(=O)c2ccc(COc3ccccc3)o2)cc1 22.4 µM
CC(=O)OC[C@@H]1O[C@H](C/C=N\O[C@@H](C)c2cc(-c3c(C)cc(C)cc3C)no2)C=C[C@@H]1OC(C)=O 3.16 µM
COc1ccc(C(=O)N2CCC[C@@]3(CCN(Cc4cc(C(F)(F)F)cc(C(F)(F)F)c4)C3)C2)cc1 3.16 µM
O=C(/C=C\NCC(=O)c1ccccc1)c1ccc(F)cc1 14.1 µM
COc1ccc(C)cc1NC(=O)CN1CCN(S(=O)(=O)c2ccc(F)cc2)CC1 7.94 µM
Nc1c(-c2cccs2)cnn1-c1nc(-c2ccc(F)cc2)cs1 3.98 µM
Cc1ccc(CCN2CC(C(=O)NC3CCCC3)CC2=O)cc1 (configuration not stated) 15.8 µM
COC(=O)[C@@]1(Cc2ccc(F)cc2)[C@H]2c3cc(C(=O)N4CCCC4)n(Cc4ccccn4)c3C[C@H]2CN1C(=O)c1ccccc1 1 µM
COc1ccccc1-c1cncnc1NCc1cnc(C)cn1 1.26 µM
O=C(COC(=O)c1cccc(S(=O)(=O)N2CCN(c3ccccc3)CC2)c1)NCc1ccco1 12.6 µM
Clc1ccc(CCNc2nc3ccccc3s2)cc1 15.8 µM
S=C(NCCSCc1ccc(Cl)cc1Cl)Nc1ccccc1 7.94 µM
COc1ccc(CNc2ncnc3ccc(-c4cccc(C#N)c4)cc23)c(OC)c1 1.58 µM
CCSC1=C(C#N)C2(CCCCC2)C(C#N)=C(N)N1 8.91 µM
COc1ccccc1NC(=O)c1sc2ncn(Cc3ccccc3C)c(=O)c2c1C 4.47 µM
O=S(=O)(c1ccc(F)cc1)N1CC2CCCN2c2ccc(C(F)(F)F)cc21 (configuration not stated) 6.31 µM
O=C(Cn1c(=O)n(Cc2ccco2)c(=O)c2c3c(sc21)CCCCC3)c1ccccc1 14.1 µM
COc1cccc(/C(O)=C2/C(=O)C(=O)N(c3cc(C)on3)C2c2cccs2)c1 (configuration not stated) 28.2 µM
Cc1ccc(S(=O)(=O)N2CCOCC2)cc1NC(=O)COC(=O)CCC(=O)c1cccs1 11.2 µM
CCn1c(COc2ccccc2)nnc1SCC(=O)Nc1cc(OC)ccc1OC 10 µM
O=C(Oc1ccccc1)N1CCC2(CCCN(c3ccccn3)C2)CC1 25.1 µM
COc1ccccc1-c1nccc(-n2ccnc2)n1 1.58 µM
CN(C)c1ccc(-c2cncnc2NCc2cccnc2)cc1 0.631 µM
O=C1CSC(c2ccccc2F)N1c1cc(Cl)ccc1O (configuration not stated) 25.1 µM
COc1ccc(NC(=O)CCOc2ccccc2)cc1 15.8 µM
CCC(=O)N1CCc2cc(S(=O)(=O)NC(C(=O)NCc3ccc(F)cc3)C(C)C)ccc21 (configuration not stated) 7.08 µM
Cc1nc(NC(=O)c2ccccc2)sc1-c1csc(Nc2ccc(Cl)cc2Cl)n1 11.2 µM
Cc1c(NC(=O)C2CCN(S(=O)(=O)c3ccc(Cl)cc3)CC2)c(=O)n(-c2ccccc2)n1C 7.94 µM
CCN1C(=O)C(CC(=O)Nc2ccc(Br)cc2)N(CCCc2ccccc2)C1=S (configuration not stated) 2.51 µM
CCOC(=O)C1=C(CSc2nc3ccccc3s2)NC(=O)NC1c1cccc([N+](=O)[O-])c1 (configuration not stated) 6.31 µM
COc1ccc(C2C(C(=O)N3CCOCC3)c3ccccc3C(=O)N2c2ccc(OC)cc2)cc1 (configuration not stated) 8.91 µM
O=C(c1cccc(F)c1)N1CCC[C@@]2(CCN(c3ccncc3)C2)C1 0.316 µM
COc1ccc2[nH]cc(CCNc3ncncc3-c3cccc(NS(C)(=O)=O)c3)c2c1 0.398 µM

AC50, inactive:
Cc1nonc1NCn1nnc2ccccc21
CCCC1CCC(c2ccc(C(N)=O)cc2)CC1 (configuration not stated)
